# mHTT CaM bind = mHTT-calmodulin interaction abrogation; P42858; inhibition, % at 15 µM; AlphaScreen His-mHTT/GST-CaM binding, luminescence; hit rate 3.6% among 190,000; AID 1671202;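 note: 0% = both proteins with DMSO and 100% = one protein alone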
# Pf apPOL block = Pf-apPOL DNA polymerase inhibition; Recombinant Pf-apPOL, molecular beacon fluorescence, 1.5 h; inhibition, % at 10 µM; hit rate 0.25% among 210,000; AID 1794808
# * = called active by the depositor; / = not tested or not shown; ! = not confirmed by another sample. An excerpt weighted towards active compounds, which were near 3.5% of everything screened. Cut-off read from the data, not from the text of the source: active = inhibition above about 50%; inactive = the rest.
SMILES,mHTT CaM bind,Pf apPOL block
O=C(NCCc1ccc(Cl)cc1)c1ccc(Cn2c(=O)[nH]c3ccsc3c2=O)cc1,1.0,-2.1
CC1(C)C2CCC1(C)C(OCC(O)CN1CCN(c3ccccc3)CC1)C2 (stereo unspecified),51.7*,-0.3
Cc1cc(C)c(S(=O)(=O)N=C2C=CC(=O)c3ccccc32)cc1C,98.0*,4.7
Cc1ccc(S(=O)(=O)N2CCC(=O)N(C(COC(=O)Nc3ccccc3)Cc3ccccc3)CC2)cc1 (stereo unspecified),1.8,-9.5
O=C1CSC(c2ccco2)N1Cc1ccccc1 (stereo unspecified),-2.0,-0.9
CCc1ccc(-c2ccc(=O)n(CCc3nc(-c4ccc(C)cc4)no3)n2)cc1,-3.6,-2.7
O=C(Nc1ccc(F)c(Cl)c1)c1cc(S(=O)(=O)NCc2ccco2)ccc1F,17.0,-5.4
O=C(c1c[nH]c2ccccc12)N1CCC2(CC1)NC(=O)N(Cc1ccc(F)cc1)C2=O,58.1*,-5.1
O=C(NCc1ccc(F)cc1)c1cn2cc(Cl)ccc2n1,-6.2,-0.4
O=C1c2ccccc2C(=O)c2c(O)c(O)cc(O)c21,75.0*,-0.7
Cn1nc(-c2ccncc2)nc2c(=O)n(C)c(=O)nc1-2,2.0,8.6
COc1nn(C)cc1C(=O)Nc1nnc(-c2ccco2)o1,-5.4,-0.5
O=C1C2C(c3ccccc3)CC=CC2[C@H](c2ccc(C(F)(F)F)cc2)N1Cc1ccccc1 (stereo partly specified),20.1,-3.0
O=C(NC1CCCc2ccccc21)C1CCN(S(=O)(=O)N2CCCCCC2)CC1 (stereo unspecified),-3.0,-5.9
Cc1c(O)nc(SCC(N)=O)n(-c2ccc(F)cc2)c1=O,1.1,-1.0
COc1cccc(NC(=O)N2CCCc3ccccc32)c1,/,-10.8
Cc1c(C(=O)Nc2cnc3ccccc3c2)sc2ncn(Cc3ccccc3F)c(=O)c12,48.0,-15.9
CCn1cnnc1C1CCN(C(=O)c2sccc2C)CC1,1.0,7.2
Cc1ncsc1CN1CCCCC1c1nncn1-c1ccccc1 (stereo unspecified),-4.0,7.6
O=C(NCc1ccco1)N1CCC(CCOc2ccccc2)CC1,-0.5,-1.7
O=C(NCc1ccc(Cl)cc1)c1nc(-c2ccncc2)cs1,65.9*,-2.0
Cc1cc(C)nc(Nc2nc(C(=O)Nc3ccc(N4CCOCC4)cc3)cs2)n1,24.8,0.1
Cc1cccc2c1[nH]c1nc(NN)nnc12,66.5*,-0.6
CCOCC(=O)N1CCCC(c2ccnc(Nc3ccc(OC)cc3)n2)C1 (stereo unspecified),6.7,-2.4
COc1cc(C2CC(=O)Nc3n[nH]c(C)c32)ccc1OCc1cccc(Cl)c1 (stereo unspecified),55.5*,-0.3
SMILES,mHTT CaM bind,Pf apPOL block
Cc1nn(Cc2ccc(Cl)c(Cl)c2)c(C)c1NC(=O)c1cc(-c2ccco2)on1,57.0*,2.4
COc1cc(/C=C2/SC(=N)NC2=O)ccc1OCc1ccc(C)cc1,59.0*,2.6
CC(C)(C)CC(C)(C)N=C1Nc2ccc(Cl)cc2N[C@]12C[C@H]1CCCC(=O)N3CC[C@@H](C2)[C@@H]13,72.6*,-2.4
COc1ccc(-c2cncc(C(=O)NC3CCCCCC3)c2)cc1,-11.6,1.8
Cc1nc2c(=O)n(CC(=O)c3ccc(Cl)c(Cl)c3)nc(-c3ccco3)c2s1,4.0,13.2
COc1ccc(C2=NN(C(=O)CCCC(=O)O)C(c3ccccc3OC)C2)cc1OC (stereo unspecified),7.1,-11.7
Cc1cccc(C2=NN(c3ccc(Br)cc3)[C@@H](C(=O)N3CCOC3=O)[C@@H]2C)c1,2.6,8.9
CCc1cc(C2CCCN2C(=O)c2cc(-c3ccc4c(c3)OCO4)on2)on1 (stereo unspecified),10.9,-0.8
CSc1ccc(CNC(=O)c2cc3n(n2)CCCN(Cc2cccc(C)c2)C3=O)cc1,0.9,-1.6
c1ccc(Cn2cnnc2C2CCCN(Cc3ccncc3)C2)cc1 (stereo unspecified),-3.6,-5.3
N#C/C(=C\c1ccc(-c2ccc(Cl)cc2)o1)c1nn(CCO)c(N)c1C#N,54.5*,-14.5
COc1ccc(-c2c3c(=O)n(C)c(=O)n(C)c3cn2C)cc1,3.0,89.8*
Cc1cc(C)n2nc(SC(C)C(=O)NCc3ccccc3)nc2n1 (stereo unspecified),25.0,8.4
O=C1OCCN1C(=O)[C@H]1[C@H](c2ccc([N+](=O)[O-])cc2)C(c2ccccc2)=NN1c1ccccc1,47.0,-1.0
Cc1ccccc1CC(=O)NC1CCc2[nH]c3c(C)cccc3c2C1 (stereo unspecified),29.0,12.6
COc1ccc(-c2csc(Nc3cc(C)ccn3)n2)cc1,-5.0,-2.1
COc1cccc(CN2Cc3cccc4c3[C@H](C=CC4)CC2=O)c1,100.2*,0.0
O=C(CCc1ccccc1)NC(c1ccccc1)c1ccccc1,-11.0,-1.7
Cc1cc(C)nc(SC(NC(=O)c2ccccc2)C(=O)c2ccccc2)n1 (stereo unspecified),94.0*,0.4
CCn1c(C2CCN(Cc3ccc(OC(C)C)cc3)C2)nc2cccnc21 (stereo unspecified),12.1,-5.0
Cc1ccc(C2=NNC(c3ccc(F)cc3)S2)cc1 (stereo unspecified),62.2*,/
CC1=NN(c2ccccc2)C(=O)/C1=C/c1cccc(C(=O)O)c1,5.0,0.1
COc1ccccc1NC(=O)CNC(=O)C1OC2OC(C)(C)OC2C2OC(C)(C)OC12 (stereo unspecified),-0.7,-2.6
C#CCN(C)C(=O)c1ccc(-c2cccc(C(F)(F)F)c2)s1,4.9,-5.5
O=C(O)CC(C(=O)O)n1nc(-c2ccccc2)cc1-c1ccccc1 (stereo unspecified),1.0,96.3*
SMILES,mHTT CaM bind,Pf apPOL block
O=[N+]([O-])c1ccccc1C1CC(c2ccccc2)=NN1 (stereo unspecified),61.0*,6.9
CC(C(=O)Nc1ccccn1)N1C(=O)C2C3C=CC(C3)C2C1=O (stereo unspecified),3.0,1.6
Cc1nn(Cc2ccc(Cl)c(Cl)c2)c(C)c1NC(=O)c1noc2c1CCCC2,100.1*,-3.9
O=C(NCCCc1ccccc1)c1ccc([N+](=O)[O-])cc1,0.4,-1.3
COc1cc(C2CC(=O)Nc3n[nH]c(-c4ccc(Cl)cc4)c32)ccc1O (stereo unspecified),100.0*,2.5
CC(C)c1ccc(/C=C(\C#N)c2nn(-c3ccccc3)c(N)c2C#N)cc1[N+](=O)[O-],35.7,0.4
O=C(c1ccc2c(c1)OCO2)N1CCC(c2ccncc2)CC1,-1.8,1.6
COc1ccccc1CCNC(=O)C1CN(C(=O)c2ccc(F)c(F)c2)C1,-8.6,-4.4
COc1ccc(-c2ccc(CN3C(CC(C)C)C(=O)N(Cc4cn(CCC5OCCO5)nn4)CCS3(=O)=O)cc2)cc1OC (stereo unspecified),20.6,-8.1
COCOCCn1cc(CN2CCS(=O)(=O)N(Cc3ccc(-c4cccc(CO)c4)cc3)C(C(C)C)C2=O)nn1 (stereo unspecified),23.1,-11.4
Cc1onc(-c2ccccc2Cl)c1C(=O)Nc1ccc(F)c([N+](=O)[O-])c1,23.0,-5.2
Cc1ccc(NC(=O)c2cccc3[nH]cc(CN4CCCC4)c23)cc1,5.0,-1.2
O=C(Nc1c(-c2ccccc2)nc2ccccn12)c1ccc(Cl)c([N+](=O)[O-])c1,67.0*,-1.6
CC(=O)N(C1=C(N2CCOCC2)C(=O)c2ccccc2C1=O)c1ccc(Cl)c(Cl)c1,95.8*,-7.7
CN(CC(=O)N1CCCCCC1)Cc1cc[nH]c(=O)c1,1.9,2.3
FC(F)(F)c1ccc(C=NNc2nccc(C(F)(F)F)n2)cc1,/,-16.4

# Screens deposited in PubChem by University of Kansas High Throughput Screening Laboratory.
